The record followed here is PubChem BioAssay (EPA / NIEHS).

Test [1] has as its target Myc proto-oncogene protein (Homo sapiens) (UniProt P01106). As to the kind of experiment: ATG_Myc_CIS: Attagene CIS-FACTORIAL HepG2 Assay for human Myelocytomatosis (Myc) Proto-Oncogene Transcription Factor (AID 2282990). To be noted: HepG2, Attagene cis-reporter transcription factor activity; actives raise or lower the signal. In outline:
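HepG2, transient MRTU transfection (cis promoters, endogenous TFs); 24 h dosing; TriZol RNA → oligo(dT) RT → PCR → 6-FAM primer extension → HpaI cut → CE. Bidirectional fit vs DMSO.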

The nature of test [2]: ATG_NF_kB_CIS: Attagene CIS-FACTORIAL HepG2 Assay for human Nuclear Factor Kappa B (NF-kB) (AID 2282991). To be noted: HepG2 Attagene cis-factorial NF-kB reporter mRNA; actives raise or lower the signal. A digest of the protocol:
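Fluorescence of labelled RT-PCR products separated by capillary electrophoresis gives reporter mRNA levels from transfected HepG2 cells exposed 24 h; values are fitted in both directions relative to DMSO.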

Test [3] in a line: ATG_NRF2_ARE_CIS: Attagene CIS-FACTORIAL HepG2 Assay for human Nuclear Factor Erythroid 2 Related Factor 2 (NFR2) response to Antioxidant Response Elements (ARE) (AID 2282992). The following applies: HepG2 Attagene ARE/NRF2 reporter, transcription factor activity; actives raise or lower the signal. In outline:
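Multiplexed reporter mRNA profiling in HepG2 after a 24 h chemical exposure. Curves fitted in both directions relative to DMSO negative control.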

Test [4] can be described thus: ATG_Oct_MLP_CIS: Attagene CIS-FACTORIAL HepG2 Assay for human Octamer-Binding Transcription Factor (Oct) (AID 2282993). The following applies: HepG2 Attagene cis-factorial Oct reporter, mRNA; actives raise or lower the signal. In outline: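 Cells of the HepG2 line express promoter-controlled reporter sequences whose mRNA levels, after 24 h treatment, are measured by RT-PCR and capillary electrophoresis. Increases and decreases are scored relative to DMSO.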

Test [5] has as its target Cellular tumor antigen p53 (Homo sapiens) (UniProt P04637). Description: ATG_p53_CIS: Attagene CIS-FACTORIAL HepG2 Assay for human p53 Transcription Factor (AID 2282994). The following applies: HepG2 p53 cis-element reporter, Attagene mRNA; actives raise or lower the signal. In outline:
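Multiplexed reporter mRNA assay in human HepG2 liver cells; cis-regulated units report endogenous factor activity. Values come from bidirectional curve fitting against DMSO negative control after 24 h treatment.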

Test [6] is described as follows: BSK_3C_TissueFactor: BioMAP Diversity Plus: 3C Assay for Tissue Factor Biomarker Activity (AID 2282997). To be noted: BioMAP 3C HUVEC, tissue factor biomarker readout; actives raise or lower the signal. A digest of the protocol:
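ELISA read-out of Tissue Factor levels on human umbilical vein endothelium collected 24 h after chemical dosing. Gain or loss of signal was fitted relative to DMSO.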

A short description of test [7]: BSK_3C_uPAR: BioMAP Diversity Plus: 3C Assay for Urokinase-type plasminogen activator receptor (uPAR) Biomarker Activity (AID 2282998). The following applies: BioMAP 3C HUVEC, uPAR biomarker ELISA; actives raise or lower the signal. A digest of the protocol:
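Endothelial primary cells of human umbilical vein origin received test chemical; 24 h later uPAR was assayed by ELISA. Fitting was bidirectional, DMSO as negative control.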

Test [8] in a line: BSK_3C_VCAM1: BioMAP Diversity Plus: 3C Assay for Vascular cell adhesion molecule 1 (VCAM1) Biomarker Activity (AID 2282999). To be noted: BioMAP 3C HUVEC, VCAM1 ELISA, cytokine-stimulated; actives raise or lower the signal. In outline: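 Endothelial cells from human umbilical vein are treated with test chemical. At 24 h, VCAM-1 is measured by ELISA, and responses in either direction are fitted relative to DMSO.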

Test [9] can be described thus: BSK_4H_Eotaxin3: BioMAP Diversity Plus: 4H Assay for Eotaxin 3 Biomarker Activity (AID 2283000).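 For outcome: CCL26 protein level quantified by ELISA in parallel with SRB cytotoxicity check.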 The following applies: primary human endothelial cells (HUVEC); actives raise or lower the signal. A digest of the protocol:
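Chemicals were added to human umbilical vein endothelium cultures, and Eotaxin-3 was quantified by ELISA at 24 h. Values were derived by bidirectional fitting with DMSO serving as negative control and activity baseline.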

Test [10] has as its target human Peroxisome Proliferator-activated Receptor alpha (PPARa), PPARA (gene 5465) (UniProt Q07869). As to the kind of experiment: ATG_PPARa_TRANS: Attagene TRANS-FACTORIAL HepG2 Assay for human Peroxisome Proliferator-activated Receptor alpha (PPARa) (AID 2283001; active = hit-call score of the fitted dose curve at least 0.9, where 1 is the maximum;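 for AC50: potency for gain of reporter signal over DMSO so agonist or activator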). In outline:
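Reporter transcripts from GAL4-UAS units in transfected HepG2 were quantified 24 h after dosing. Detection used reverse transcription, PCR, fluorescent primer extension and capillary electrophoresis, with DMSO as baseline.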

The target of test [11] is human Peroxisome Proliferator-activated Receptor delta (PPARd), PPARD (gene 5467) (UniProt Q03181). Description: ATG_PPARd_TRANS: Attagene TRANS-FACTORIAL HepG2 Assay for human Peroxisome Proliferator-activated Receptor delta (PPARd) (AID 2283002; active = hit-call score of the fitted dose curve at least 0.9, where 1 is the maximum). In outline:
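Transient HepG2 transfection (multiple GAL4-UAS RTUs, chimeric receptor-Gal4); 24 h dosing; total RNA → oligo(dT) RT → PCR → 6-FAM primer extension → HpaI cut → CE. Positive direction vs DMSO.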

Read-out in test [12]: Intercellular Adhesion Molecule 1 (ICAM1), ICAM1 (gene 3383)
As to the kind of experiment: BSK_3C_ICAM1: BioMAP Diversity Plus: 3C Assay for Intercellular Adhesion Molecule 1 (ICAM1) Biomarker Activity (AID 2283003). To be noted: primary human endothelial cells (HUVEC); actives raise or lower the signal. In outline:
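Primary human umbilical vein endothelial cells in the BioMAP 3C system were exposed to chemicals for 24 h, then ICAM-1 was quantified by ELISA. Activity was fitted bidirectionally against the DMSO negative control baseline.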

The nature of test [13]: BSK_3C_Proliferation: Cell Proliferation Assessment in the BioMAP Diversity Plus: 3C Assay (AID 2283006).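 For AC50: potency may reflect either rise or fall in cell number versus DMSO.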 The following applies: primary human endothelial cells (HUVEC). In outline: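 Human umbilical vein endothelial cells were grown sub-confluent and exposed to chemical for 48 h, then fixed with 10% TCA and stained with 0.1% sulforhodamine B; absorbance at 560 nm gave relative cell number, fitted bidirectionally against DMSO baseline.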

For test [14], the target named is Peroxisome proliferator-activated receptor gamma (Homo sapiens) (UniProt P37231). Description: ATG_PPARg_TRANS: Attagene TRANS-FACTORIAL HepG2 Assay for human Peroxisome Proliferator-activated Receptor-gamma (PPARg) (AID 2283007; active = hit-call score of the fitted dose curve at least 0.9, where 1 is the maximum). A digest of the protocol: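 Twenty-four hours after chemical dosing of transiently transfected HepG2 cells, isolated RNA was converted to cDNA, reporter sequences amplified and 6-FAM-labelled, then HpaI-digested and analysed by capillary electrophoresis. Signal increase against DMSO was fitted.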

Test [15] addresses Nuclear receptor subfamily 1 group I member 2 (Homo sapiens) (UniProt O75469). Description: ATG_PXR_TRANS: Attagene TRANS-FACTORIAL HepG2 Assay for human Pregnane X Receptor (PXR) (AID 2283008; active = hit-call score of the fitted dose curve at least 0.9, where 1 is the maximum). A digest of the protocol:
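Measures mRNA induction of a GAL4-UAS-driven reporter in human HepG2 cells transiently expressing PXR fused to Gal4, following 24 h treatment. DMSO served as negative control and baseline.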

Test [16] has as its target human RAR-related Orphan Receptor beta (RORb), RORB (gene 6096) (UniProt Q92753). Description: ATG_RORb_TRANS: Attagene TRANS-FACTORIAL HepG2 Assay for human RAR-related Orphan Receptor beta (RORb) (AID 2283010; active = hit-call score of the fitted dose curve at least 0.9, where 1 is the maximum). A digest of the protocol:
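HepG2 cells were transiently transfected with multiplexed GAL4-UAS reporter units expressing chimeric nuclear receptor–GAL4 proteins, then dosed for 24 h. Reporter mRNA was quantified by RT-PCR with fluorescent labelling and capillary electrophoresis; gain of signal was fitted relative to DMSO.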

Test [17] has as its target Retinoic acid receptor RXR-alpha (Homo sapiens) (UniProt P19793). Description: ATG_RXRa_TRANS: Attagene TRANS-FACTORIAL HepG2 Assay for human Retinoid X Receptor alpha (RXRa) (AID 2283012; active = hit-call score of the fitted dose curve at least 0.9, where 1 is the maximum). A digest of the protocol:
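HepG2 cells transiently transfected with multiplexed GAL4-UAS reporter units and chimeric NR-GAL4 fusions, dosed 24 h. Reporter mRNA measured by RT-PCR, FAM labelling, HpaI digestion and capillary electrophoresis; gain-of-signal fitted relative to DMSO baseline.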

In test [18] the target is Retinoic acid receptor alpha (Homo sapiens) (UniProt P10276). As to the kind of experiment: ATG_RARa_TRANS: Attagene TRANS-FACTORIAL HepG2 Assay for human Retinoic Acid Receptor alpha (RARa) (AID 2283005; active = hit-call score of the fitted dose curve at least 0.9, where 1 is the maximum). A digest of the protocol: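 Reporter transcripts, measured by RT-PCR with fluorescent labeling and capillary electrophoresis after 24 h dosing, reflect activity of an exogenous human RARa–GAL4 fusion in transiently transfected HepG2. Fitted for increase relative to DMSO.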

The target in test [19] is human Retinoic Acid Receptor gamma (RARg), RARG (gene 5916) (UniProt P13631). Description: ATG_RARg_TRANS: Attagene TRANS-FACTORIAL HepG2 Assay for human Retinoic Acid Receptor gamma (RARg) (AID 2283009; active = hit-call score of the fitted dose curve at least 0.9, where 1 is the maximum;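 for AC50: AC50 is for reporter induction above DMSO meaning RARg activation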). In outline: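 HepG2 cells transiently transfected with multiplexed reporter units expressing chimeric RARg-GAL4 and GAL4-UAS-driven reporters; 24 h compound exposure. Reporter mRNA quantified by RT-PCR with fluorescent labelling and capillary electrophoresis; gain-of-signal fitted relative to DMSO baseline.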

For test [20], the target named is human RAR-related Orphan Receptor gamma (RORg), RORC (gene 6097) (UniProt P51449). Description: ATG_RORg_TRANS: Attagene TRANS-FACTORIAL HepG2 Assay for human RAR-related Orphan Receptor gamma (RORg) (AID 2283011; active = hit-call score of the fitted dose curve at least 0.9, where 1 is the maximum). In outline: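 First, HepG2 liver cells were transfected with GAL4-UAS-driven reporter constructs and the RORg-Gal4 fusion. Next, they were treated with chemical for 24 h. Finally, reporter mRNA was quantified by RT-PCR and capillary electrophoresis, with upward activity fitted against DMSO.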

Inconclusive results are not listed. A structure can be active in one record and inactive in another. Calls of active or inactive are those of the source. Rule for the calls, unless noted: active = hit-call score of the fitted dose curve at least 0.9, where 1 is the maximum; inactive = score below 0.9.

Myc proto-oncogene protein (Homo sapiens), sequence (P01106 whole entry, looked up): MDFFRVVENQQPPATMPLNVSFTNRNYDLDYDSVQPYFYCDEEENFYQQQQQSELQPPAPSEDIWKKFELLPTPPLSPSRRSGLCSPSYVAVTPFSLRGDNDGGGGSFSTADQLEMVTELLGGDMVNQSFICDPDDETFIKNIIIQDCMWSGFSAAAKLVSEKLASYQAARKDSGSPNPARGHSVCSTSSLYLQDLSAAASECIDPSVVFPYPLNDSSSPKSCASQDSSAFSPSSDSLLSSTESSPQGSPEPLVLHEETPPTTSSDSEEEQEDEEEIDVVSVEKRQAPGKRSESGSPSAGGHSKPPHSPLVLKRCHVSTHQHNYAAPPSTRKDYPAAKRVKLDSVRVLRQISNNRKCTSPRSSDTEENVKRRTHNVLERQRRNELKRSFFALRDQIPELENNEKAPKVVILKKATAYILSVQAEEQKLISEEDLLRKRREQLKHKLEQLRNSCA
human Peroxisome Proliferator-activated Receptor alpha (PPARa), PPARA (gene 5465), sequence (Q07869 whole entry, looked up, the tested form may be a part): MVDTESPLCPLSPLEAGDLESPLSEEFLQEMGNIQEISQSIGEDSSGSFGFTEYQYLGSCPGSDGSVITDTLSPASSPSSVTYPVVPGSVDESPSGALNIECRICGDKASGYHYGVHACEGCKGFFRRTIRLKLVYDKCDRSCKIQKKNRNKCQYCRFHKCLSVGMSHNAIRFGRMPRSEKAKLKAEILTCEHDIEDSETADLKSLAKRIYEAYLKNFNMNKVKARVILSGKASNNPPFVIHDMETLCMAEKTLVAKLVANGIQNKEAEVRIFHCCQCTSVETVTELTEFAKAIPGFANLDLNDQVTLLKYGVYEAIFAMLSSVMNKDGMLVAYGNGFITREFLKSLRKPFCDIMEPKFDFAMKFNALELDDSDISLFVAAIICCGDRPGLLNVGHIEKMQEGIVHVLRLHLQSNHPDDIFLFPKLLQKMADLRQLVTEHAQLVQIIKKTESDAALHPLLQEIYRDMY
Nuclear receptor subfamily 1 group I member 2 (Homo sapiens), sequence (O75469 whole entry, looked up, the tested form may be a part): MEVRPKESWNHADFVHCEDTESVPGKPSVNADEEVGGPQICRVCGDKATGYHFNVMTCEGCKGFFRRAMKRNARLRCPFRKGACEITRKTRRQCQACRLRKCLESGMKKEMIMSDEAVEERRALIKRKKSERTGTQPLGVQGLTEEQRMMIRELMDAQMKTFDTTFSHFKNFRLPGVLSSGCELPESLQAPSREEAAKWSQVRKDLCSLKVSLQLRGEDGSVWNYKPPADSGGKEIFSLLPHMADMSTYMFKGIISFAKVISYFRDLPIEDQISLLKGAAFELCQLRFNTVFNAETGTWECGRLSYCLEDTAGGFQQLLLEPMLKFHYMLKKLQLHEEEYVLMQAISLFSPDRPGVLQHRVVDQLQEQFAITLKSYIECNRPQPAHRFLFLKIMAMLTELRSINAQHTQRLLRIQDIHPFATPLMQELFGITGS
human RAR-related Orphan Receptor beta (RORb), RORB (gene 6096), sequence (Q92753 whole entry, looked up, the tested form may be a part): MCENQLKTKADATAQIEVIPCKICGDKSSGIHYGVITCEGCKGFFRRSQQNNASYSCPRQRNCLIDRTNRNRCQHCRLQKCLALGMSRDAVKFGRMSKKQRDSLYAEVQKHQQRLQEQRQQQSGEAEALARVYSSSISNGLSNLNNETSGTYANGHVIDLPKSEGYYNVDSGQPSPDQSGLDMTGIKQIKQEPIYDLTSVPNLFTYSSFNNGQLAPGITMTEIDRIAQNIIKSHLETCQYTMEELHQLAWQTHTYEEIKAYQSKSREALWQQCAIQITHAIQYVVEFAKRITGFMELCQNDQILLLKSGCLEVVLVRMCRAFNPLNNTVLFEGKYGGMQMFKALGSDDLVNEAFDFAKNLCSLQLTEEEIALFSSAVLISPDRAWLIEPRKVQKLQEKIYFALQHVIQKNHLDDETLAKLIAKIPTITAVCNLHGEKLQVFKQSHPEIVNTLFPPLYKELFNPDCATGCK
Peroxisome proliferator-activated receptor gamma (Homo sapiens), sequence (P37231 whole entry, looked up): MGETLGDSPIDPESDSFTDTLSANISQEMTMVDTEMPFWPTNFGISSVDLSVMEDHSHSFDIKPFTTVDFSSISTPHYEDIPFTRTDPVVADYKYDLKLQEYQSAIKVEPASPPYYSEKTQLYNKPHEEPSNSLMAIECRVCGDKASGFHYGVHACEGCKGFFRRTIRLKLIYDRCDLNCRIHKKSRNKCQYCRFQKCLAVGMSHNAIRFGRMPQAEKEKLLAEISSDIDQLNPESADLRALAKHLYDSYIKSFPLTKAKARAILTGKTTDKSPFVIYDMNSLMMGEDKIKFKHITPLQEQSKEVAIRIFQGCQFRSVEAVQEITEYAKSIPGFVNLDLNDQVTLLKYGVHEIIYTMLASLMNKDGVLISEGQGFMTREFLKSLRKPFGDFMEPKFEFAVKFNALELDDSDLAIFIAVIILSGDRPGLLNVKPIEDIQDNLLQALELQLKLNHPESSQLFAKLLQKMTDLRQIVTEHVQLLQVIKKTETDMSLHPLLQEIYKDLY
Cellular tumor antigen p53 (Homo sapiens), sequence (P04637 whole entry, looked up): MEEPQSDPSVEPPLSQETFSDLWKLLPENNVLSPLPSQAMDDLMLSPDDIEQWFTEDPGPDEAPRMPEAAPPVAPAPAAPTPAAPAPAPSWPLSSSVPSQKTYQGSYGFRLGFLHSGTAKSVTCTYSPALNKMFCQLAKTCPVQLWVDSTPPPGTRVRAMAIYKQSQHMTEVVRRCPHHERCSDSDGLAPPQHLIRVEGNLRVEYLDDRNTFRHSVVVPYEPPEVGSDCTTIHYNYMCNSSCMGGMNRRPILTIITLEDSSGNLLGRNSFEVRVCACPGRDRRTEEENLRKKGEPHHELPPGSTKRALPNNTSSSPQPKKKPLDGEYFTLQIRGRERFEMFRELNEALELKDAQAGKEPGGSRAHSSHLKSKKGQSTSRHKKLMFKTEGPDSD
human Retinoic Acid Receptor gamma (RARg), RARG (gene 5916), sequence (P13631 whole entry, looked up, the tested form may be a part): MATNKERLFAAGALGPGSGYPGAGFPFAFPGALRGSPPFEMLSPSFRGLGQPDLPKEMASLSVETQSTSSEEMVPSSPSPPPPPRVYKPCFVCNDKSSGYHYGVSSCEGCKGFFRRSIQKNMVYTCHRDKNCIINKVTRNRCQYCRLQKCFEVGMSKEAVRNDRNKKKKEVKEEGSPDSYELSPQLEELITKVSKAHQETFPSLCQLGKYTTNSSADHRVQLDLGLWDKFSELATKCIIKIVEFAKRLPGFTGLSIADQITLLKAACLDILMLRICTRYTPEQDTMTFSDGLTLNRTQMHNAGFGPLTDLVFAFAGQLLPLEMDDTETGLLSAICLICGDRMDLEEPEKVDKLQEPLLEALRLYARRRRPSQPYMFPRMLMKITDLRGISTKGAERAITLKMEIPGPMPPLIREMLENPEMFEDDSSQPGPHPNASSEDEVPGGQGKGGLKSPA
Retinoic acid receptor alpha (Homo sapiens), sequence (P10276 whole entry, looked up, the tested form may be a part): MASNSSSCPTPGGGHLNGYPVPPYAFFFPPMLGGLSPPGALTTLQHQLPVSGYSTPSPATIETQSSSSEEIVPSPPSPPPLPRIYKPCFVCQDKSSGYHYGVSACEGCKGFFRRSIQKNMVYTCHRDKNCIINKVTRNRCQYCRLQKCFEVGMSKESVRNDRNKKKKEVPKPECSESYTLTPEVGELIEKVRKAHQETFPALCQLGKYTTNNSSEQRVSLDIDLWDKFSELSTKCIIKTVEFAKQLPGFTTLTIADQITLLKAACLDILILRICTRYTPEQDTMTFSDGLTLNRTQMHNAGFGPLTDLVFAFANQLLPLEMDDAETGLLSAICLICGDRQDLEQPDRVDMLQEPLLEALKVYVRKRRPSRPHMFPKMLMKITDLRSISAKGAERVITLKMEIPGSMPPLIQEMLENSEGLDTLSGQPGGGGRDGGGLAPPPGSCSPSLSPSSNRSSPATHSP
Retinoic acid receptor RXR-alpha (Homo sapiens), sequence (P19793 whole entry, looked up, the tested form may be a part): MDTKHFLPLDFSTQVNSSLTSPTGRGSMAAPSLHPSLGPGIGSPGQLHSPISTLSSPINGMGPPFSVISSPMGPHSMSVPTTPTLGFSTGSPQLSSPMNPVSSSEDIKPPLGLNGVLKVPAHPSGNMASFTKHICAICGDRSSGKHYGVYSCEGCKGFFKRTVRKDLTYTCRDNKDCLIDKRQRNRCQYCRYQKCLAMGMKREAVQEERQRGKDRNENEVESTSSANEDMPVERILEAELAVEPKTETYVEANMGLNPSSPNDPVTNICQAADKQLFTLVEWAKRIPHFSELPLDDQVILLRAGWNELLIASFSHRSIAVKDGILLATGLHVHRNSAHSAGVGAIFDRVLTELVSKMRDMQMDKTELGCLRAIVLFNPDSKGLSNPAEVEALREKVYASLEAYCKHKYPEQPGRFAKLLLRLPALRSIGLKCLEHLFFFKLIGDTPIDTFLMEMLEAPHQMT
human Peroxisome Proliferator-activated Receptor delta (PPARd), PPARD (gene 5467), sequence (Q03181 whole entry, looked up, the tested form may be a part): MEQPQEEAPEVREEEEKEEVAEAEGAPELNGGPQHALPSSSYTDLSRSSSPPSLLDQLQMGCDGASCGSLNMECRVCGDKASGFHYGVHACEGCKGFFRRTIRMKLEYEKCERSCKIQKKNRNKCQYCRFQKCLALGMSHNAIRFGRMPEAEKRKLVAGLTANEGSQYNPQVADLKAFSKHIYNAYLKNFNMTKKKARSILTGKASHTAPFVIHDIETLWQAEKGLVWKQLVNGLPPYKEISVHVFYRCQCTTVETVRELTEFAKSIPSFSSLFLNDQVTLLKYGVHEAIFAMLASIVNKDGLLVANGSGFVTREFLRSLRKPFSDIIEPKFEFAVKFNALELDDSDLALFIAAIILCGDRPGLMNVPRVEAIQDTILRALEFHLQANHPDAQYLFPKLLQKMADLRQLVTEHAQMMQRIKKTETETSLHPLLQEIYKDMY

For the compound `CC(C)c1ccc(CO)cc1`, the compound was called inactive in [1], in [2], in test [3], in [4], in test [5] and in test [6]. In addition, the outcome in test [7], in [8], in [9], in [10], in test [11] and in test [12] was inactive. For the same compound, the result in [13], in test [14], in test [15] and in test [16] was inactive.

With `COP(=S)(OC)Oc1c(Cl)cc(C)cc1Cl`, the compound was called inactive in test [1], in test [2], in test [4], in [5], in [6] and in test [7]. Further, the result in test [8], in [10], in test [11], in [12] and in [17] was inactive. The AC50 in [3] was 29.2 µM (active); in [9], 5.75 µM (active); in test [13], 20 µM (active); in test [15], 6.51 µM (active).

Turning to `CCN1CCC2(CC1)COc1cc3c(cc12)N(C(=O)c1ccc(-c2ccc(-c4nnc(C)o4)cc2C)cc1)CC3`, the result in test [1], in test [2], in [4], in test [5], in test [10] and in test [11] was inactive. In addition, the compound was called inactive in [18], in [15], in [19], in test [16] and in test [17]. Further, the half-maximal activity concentration (AC50) is 5.17 µM (active) in test [3]; 13.2 µM (active) in [6]; 9.27 µM (active) in [7]; 26.9 µM (active) in [8]; 24.1 µM (active) in test [9]; 29.2 µM (active) in test [12]. Further, in test [13], the AC50 was 5.23 µM (active).

In the case of `CCCCCCCCc1ccc(O)cc1`, the compound was classed as inactive in [1], in [2], in test [3], in [4], in test [5] and in test [10]. In addition, the compound was classed as inactive in [11], in [18], in [15], in test [19], in test [20] and in test [17]. In addition, the AC50 in test [3] is 11.2 µM (active); in [6] it was 32.2 µM (active); in test [7], 37.2 µM (active); in [8], 31.9 µM (active); in [9] it was 33.5 µM (active); in test [10] it was 24.8 µM (active). Besides, the half-maximal activity concentration (AC50) is 35.6 µM (active) in [12]; 8.43 µM (active) in [13]; 22 µM (active) in test [14]; 7.55 µM (active) in [15]; 33.5 µM (active) in test [19].

For the compound `O=c1[nH]c(=O)[nH]c(=O)[nH]1`, the compound was classed as inactive in test [1], in test [2], in [3], in test [4], in test [5] and in [6]. Also, the outcome in test [7], in test [8], in test [9], in test [10], in test [11] and in test [12] was inactive. Also, the compound was called inactive in [18], in [13], in test [14], in [15], in test [16] and in test [20]. Moreover, in [17], the result was inactive.

Take `CCNc1nc(NC(C)(C)C)nc(SC)n1`: the result in test [1], in test [2], in test [3], in [4], in test [5] and in [6] was inactive. In addition, the result in test [7], in test [8], in test [9], in test [11], in test [12] and in [13] was inactive. For the same compound, the compound was classed as inactive in test [17]. Moreover, in test [15], the AC50 was 2.02 µM (active).
